# Reference: ChEMBL document CHEMBL3988442, “University of Dundee, Small-Polar-MMV Screening Library” (2021)
# For some assays here: Results with a measured potency or affinity are listed apart.
# Tests used:
# Set-up in all cases: scale not given: direction of the effect not stated beside the values
# [1] = molecular target: Protein translocase subunit SecA (Escherichia coli (strain K12)) (UniProt P10408); test: Assay to Identify E. coli SecA ATPase Inhibitors; assay type: functional; conditions: 30 µM
# Chain of Protein translocase subunit SecA (Escherichia coli (strain K12)) (P10408 whole entry): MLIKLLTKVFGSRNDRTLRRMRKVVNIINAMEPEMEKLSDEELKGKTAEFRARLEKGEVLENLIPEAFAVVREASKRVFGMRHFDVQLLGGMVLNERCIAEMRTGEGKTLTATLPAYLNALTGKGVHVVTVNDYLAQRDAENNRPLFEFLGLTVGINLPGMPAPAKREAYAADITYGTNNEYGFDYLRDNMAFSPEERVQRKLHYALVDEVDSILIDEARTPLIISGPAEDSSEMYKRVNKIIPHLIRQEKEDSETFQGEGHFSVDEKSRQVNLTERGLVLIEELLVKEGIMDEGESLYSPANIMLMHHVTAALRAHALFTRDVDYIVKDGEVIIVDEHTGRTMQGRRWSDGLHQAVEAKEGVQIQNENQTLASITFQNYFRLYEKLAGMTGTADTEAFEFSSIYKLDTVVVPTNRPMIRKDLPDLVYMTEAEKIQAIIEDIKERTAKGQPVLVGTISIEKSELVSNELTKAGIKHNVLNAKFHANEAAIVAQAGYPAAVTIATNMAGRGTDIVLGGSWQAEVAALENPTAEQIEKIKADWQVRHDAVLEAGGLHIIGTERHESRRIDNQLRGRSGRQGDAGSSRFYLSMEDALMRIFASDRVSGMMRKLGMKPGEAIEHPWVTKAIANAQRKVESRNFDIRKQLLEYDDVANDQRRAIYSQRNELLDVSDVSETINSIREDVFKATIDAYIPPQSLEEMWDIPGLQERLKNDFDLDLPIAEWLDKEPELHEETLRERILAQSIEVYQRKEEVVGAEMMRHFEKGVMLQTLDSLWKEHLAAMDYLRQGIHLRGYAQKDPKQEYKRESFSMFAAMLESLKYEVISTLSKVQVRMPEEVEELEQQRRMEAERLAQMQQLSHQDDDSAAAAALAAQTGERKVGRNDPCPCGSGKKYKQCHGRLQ
# [2] = molecular target: T1, Ubiquitin-activating enzyme e1, putative (Leishmania donovani (strain BPK282A1)) (UniProt E9BSI1); test: Leishmania donovani Ubiquitin Activating Enzyme (LdE1); assay type: functional; conditions: 30 µM
# T1 sequence (whole entry): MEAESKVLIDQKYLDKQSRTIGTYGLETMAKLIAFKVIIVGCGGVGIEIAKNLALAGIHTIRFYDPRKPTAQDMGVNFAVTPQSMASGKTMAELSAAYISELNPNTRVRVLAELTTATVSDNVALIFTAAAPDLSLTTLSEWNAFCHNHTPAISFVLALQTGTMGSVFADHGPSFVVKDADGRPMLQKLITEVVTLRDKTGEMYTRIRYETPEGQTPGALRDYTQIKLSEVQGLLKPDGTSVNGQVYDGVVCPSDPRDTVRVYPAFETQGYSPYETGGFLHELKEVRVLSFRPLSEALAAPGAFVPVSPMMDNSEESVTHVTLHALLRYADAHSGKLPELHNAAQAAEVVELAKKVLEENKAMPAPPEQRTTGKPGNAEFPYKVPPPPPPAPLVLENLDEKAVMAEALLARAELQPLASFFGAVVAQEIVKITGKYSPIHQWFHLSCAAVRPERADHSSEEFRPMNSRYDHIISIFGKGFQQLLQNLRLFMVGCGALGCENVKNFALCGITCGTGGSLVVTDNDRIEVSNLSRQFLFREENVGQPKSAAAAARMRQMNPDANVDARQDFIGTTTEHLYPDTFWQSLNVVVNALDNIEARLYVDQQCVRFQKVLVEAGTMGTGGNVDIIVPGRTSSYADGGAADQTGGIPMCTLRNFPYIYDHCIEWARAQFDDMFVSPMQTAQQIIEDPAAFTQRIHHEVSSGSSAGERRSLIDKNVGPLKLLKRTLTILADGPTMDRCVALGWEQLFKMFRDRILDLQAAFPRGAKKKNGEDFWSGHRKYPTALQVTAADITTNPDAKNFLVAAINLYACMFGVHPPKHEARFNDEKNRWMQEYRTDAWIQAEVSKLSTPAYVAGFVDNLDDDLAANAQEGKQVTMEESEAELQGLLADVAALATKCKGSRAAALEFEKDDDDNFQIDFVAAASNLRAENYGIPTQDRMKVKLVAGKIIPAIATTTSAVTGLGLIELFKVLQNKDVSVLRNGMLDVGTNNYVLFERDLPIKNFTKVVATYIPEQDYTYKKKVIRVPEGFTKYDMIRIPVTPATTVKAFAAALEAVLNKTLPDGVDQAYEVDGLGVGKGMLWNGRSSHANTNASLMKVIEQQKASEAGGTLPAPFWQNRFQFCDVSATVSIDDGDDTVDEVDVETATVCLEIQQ
# [3] = molecular target: AMP-activated protein kinase, AMPK (Homo sapiens) (UniProt P54646+O43741+P54619+Q9UGJ0+Q9Y478+Q13131+Q9UGI9); test: AMP-dependent Kinase enzyme assay. An in vitro enzyme assay that detects ADP turnover that is directly proportional to AMPK activity. This uses naive AMPK that is activated during the assay with MK-8722; assay type: functional; conditions: 30 µM
# [4] = molecular target: Sialic acid-binding Ig-like lectin 9 (Homo sapiens) (UniProt Q9Y336); test: Hs-Siglec9 ALPHAscreen SOP 20170721; conditions: 10 µM
# Chain of Sialic acid-binding Ig-like lectin 9 (Homo sapiens) (Q9Y336 whole entry): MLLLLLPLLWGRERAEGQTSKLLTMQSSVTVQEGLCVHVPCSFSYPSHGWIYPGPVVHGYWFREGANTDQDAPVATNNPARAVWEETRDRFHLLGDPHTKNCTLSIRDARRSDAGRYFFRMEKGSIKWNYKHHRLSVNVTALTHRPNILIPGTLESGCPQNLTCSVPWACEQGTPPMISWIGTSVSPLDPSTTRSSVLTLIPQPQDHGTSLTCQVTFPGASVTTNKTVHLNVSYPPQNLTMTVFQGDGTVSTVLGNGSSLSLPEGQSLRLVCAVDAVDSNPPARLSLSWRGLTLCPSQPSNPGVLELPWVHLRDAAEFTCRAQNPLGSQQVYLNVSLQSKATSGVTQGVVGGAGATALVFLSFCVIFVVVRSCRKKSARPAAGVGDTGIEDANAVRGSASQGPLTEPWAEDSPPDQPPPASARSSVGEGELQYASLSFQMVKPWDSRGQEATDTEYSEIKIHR
# Trypanosoma cruzi = test: Trypanosoma cruzi phosphomannomutase and mannose-1-phosphate guanylyltransferase assay; assay type: functional; conditions: 10 µM
# [5] = molecular target: T2, Arginase-2, mitochondrial (Homo sapiens) (UniProt P78540); test: in vitro enzyme assay to detect the production of urea directly proportional to the activity of Arginase II; assay type: functional; conditions: 33.3 µM; also: in the data most compounds retested in dose-response had high values
# T2 sequence (whole entry): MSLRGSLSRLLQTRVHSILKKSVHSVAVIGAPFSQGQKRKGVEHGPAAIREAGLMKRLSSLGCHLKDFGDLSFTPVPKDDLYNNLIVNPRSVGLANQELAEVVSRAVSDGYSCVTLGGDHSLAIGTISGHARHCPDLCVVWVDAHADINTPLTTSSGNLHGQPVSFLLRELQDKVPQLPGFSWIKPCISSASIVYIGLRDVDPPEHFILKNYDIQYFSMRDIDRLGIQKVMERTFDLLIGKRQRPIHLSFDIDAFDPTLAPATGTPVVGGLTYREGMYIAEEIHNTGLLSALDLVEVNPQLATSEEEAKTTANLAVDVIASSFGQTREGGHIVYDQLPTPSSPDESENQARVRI
# [6] = molecular target: T3, Proteasome subunit beta (Trypanosoma cruzi) (UniProt O96673); test: Trypanosoma cruzi proteasome chymotrypsin-like activity (TcProtChymo) assay.; also: in the data most compounds retested in dose-response had high values; assay type: functional; conditions: 9.37 µM
# T3 sequence (whole entry): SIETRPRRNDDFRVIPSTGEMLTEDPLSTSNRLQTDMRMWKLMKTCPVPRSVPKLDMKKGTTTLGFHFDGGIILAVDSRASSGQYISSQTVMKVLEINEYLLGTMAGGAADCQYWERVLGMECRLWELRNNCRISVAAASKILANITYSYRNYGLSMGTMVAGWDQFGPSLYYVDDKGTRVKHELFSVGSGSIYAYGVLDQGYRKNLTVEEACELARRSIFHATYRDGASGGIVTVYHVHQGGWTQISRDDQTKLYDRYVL
# Homo sapiens = species on record: Homo sapiens; test: To identify inhibition of the IFN signalling (Jak-Stat) pathway via expression of an eGFP reporter gene under the control of an IFN-stimulated response element (ISRE) containing MxA promoter.; assay type: functional; conditions: 30 µM
# [7] = molecular target: T4, Tyrosyl-tRNA synthetase, putative (Trypanosoma cruzi (strain CL Brener)) (UniProt Q4DSP6); test: Trypanosoma cruzi tyrosyl tRNA synthetase (TcYRS) _High Tyrosine SOP; assay type: functional; conditions: 30 µM; also: in the data most compounds retested in dose-response had high values
# T4 sequence (whole entry): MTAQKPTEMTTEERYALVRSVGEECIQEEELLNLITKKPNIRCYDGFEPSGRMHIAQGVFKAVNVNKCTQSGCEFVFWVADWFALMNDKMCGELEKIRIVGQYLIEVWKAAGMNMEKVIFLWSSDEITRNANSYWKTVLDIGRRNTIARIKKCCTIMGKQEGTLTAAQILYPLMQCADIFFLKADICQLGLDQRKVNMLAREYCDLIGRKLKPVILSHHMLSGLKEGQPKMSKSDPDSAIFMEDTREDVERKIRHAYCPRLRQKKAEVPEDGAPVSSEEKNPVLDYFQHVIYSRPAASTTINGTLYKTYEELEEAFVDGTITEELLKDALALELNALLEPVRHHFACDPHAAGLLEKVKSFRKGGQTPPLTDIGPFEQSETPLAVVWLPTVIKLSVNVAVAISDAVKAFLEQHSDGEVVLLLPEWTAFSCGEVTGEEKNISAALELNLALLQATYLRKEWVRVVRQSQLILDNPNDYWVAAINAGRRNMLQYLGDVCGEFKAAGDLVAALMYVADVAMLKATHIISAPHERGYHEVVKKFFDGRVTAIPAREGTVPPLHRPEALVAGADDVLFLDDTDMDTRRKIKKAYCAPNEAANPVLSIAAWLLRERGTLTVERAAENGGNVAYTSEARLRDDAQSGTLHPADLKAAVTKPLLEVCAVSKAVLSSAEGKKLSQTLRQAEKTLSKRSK
# [8] = molecular target: T4, Tyrosyl-tRNA synthetase, putative (Trypanosoma cruzi (strain CL Brener)); test: Trypanosoma cruzi tyrosyl tRNA synthetase (TcYRS) SOP; assay type: functional; conditions: 30 µM
# [9] = molecular target: Chromo domain-containing protein 1 (Saccharomyces cerevisiae (strain ATCC 204508 / S288c) (Baker's yeast)) (UniProt P32657); test: ScCHD-1 Enzyme Inhibition Assay; assay type: functional; conditions: 30 µM; also: in the data most compounds retested in dose-response had high values
# Chain of Chromo domain-containing protein 1 (Saccharomyces cerevisiae (strain ATCC 204508 / S288c) (Baker's yeast)) (P32657 whole entry, the tested form may be a part): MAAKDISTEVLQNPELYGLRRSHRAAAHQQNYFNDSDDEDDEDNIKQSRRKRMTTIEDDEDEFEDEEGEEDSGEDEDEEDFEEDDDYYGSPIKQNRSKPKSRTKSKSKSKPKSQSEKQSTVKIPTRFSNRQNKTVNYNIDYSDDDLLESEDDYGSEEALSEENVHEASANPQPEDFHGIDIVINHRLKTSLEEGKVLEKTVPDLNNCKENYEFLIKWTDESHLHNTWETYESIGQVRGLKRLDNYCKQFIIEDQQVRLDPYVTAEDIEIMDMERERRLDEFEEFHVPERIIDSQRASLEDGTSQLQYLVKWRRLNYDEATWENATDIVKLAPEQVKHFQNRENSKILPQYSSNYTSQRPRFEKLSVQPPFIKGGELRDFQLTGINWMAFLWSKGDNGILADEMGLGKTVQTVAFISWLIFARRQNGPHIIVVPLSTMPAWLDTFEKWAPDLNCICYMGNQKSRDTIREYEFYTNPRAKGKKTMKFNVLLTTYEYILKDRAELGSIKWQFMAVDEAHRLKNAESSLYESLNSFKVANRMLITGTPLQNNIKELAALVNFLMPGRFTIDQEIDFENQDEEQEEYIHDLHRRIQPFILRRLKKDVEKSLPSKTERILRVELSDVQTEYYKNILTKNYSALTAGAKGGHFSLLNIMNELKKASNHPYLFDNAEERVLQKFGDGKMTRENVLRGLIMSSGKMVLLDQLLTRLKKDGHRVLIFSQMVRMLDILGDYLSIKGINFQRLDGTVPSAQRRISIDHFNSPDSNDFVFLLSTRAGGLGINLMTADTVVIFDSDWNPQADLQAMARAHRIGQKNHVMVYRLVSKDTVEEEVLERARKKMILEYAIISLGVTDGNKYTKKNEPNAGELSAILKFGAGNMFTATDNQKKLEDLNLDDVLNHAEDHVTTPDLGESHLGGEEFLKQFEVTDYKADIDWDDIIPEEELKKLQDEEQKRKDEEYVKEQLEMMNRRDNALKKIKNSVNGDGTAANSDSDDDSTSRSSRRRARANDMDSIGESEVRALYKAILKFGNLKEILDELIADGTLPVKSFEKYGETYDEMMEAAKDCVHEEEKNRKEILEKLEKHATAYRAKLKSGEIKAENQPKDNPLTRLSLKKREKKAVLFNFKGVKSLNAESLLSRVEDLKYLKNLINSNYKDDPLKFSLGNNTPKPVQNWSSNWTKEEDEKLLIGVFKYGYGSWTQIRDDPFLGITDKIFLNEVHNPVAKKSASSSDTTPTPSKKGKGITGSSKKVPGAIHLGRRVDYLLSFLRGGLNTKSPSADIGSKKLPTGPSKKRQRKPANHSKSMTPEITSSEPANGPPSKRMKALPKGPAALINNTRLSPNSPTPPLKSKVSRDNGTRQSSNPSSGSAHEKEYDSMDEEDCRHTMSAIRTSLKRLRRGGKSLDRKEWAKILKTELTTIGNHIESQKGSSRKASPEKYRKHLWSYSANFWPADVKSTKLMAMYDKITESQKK
Compound,Percent Effect [1],Percent Effect [2],Percent Effect [3],Percent Effect [4],Percent Effect (Trypanosoma cruzi),Percent Effect [5],Percent Effect [6],Percent Effect (Homo sapiens),Percent Effect [7],Percent Effect [8],Percent Effect [9]
Cc1ccc(C2CCCCCN2Cc2cn(C)nc2C)s1 (stereo not given),-9.52%,18.2%,0.0483%,-1.66%,1.48%,-4.52%,9.92%,-5.04%,0%,14.1%,-7.58%
COc1cccc(CN(C)S(=O)(=O)N2CCOCC2)c1,-1.1%,13.2%,1.96%,-0.478%,2.63%,-10.7%,22.1%,23.5%,5.32%,18.2%,-6.9%
O=C1[C@H]2CN(CC3CC3)C[C@H]2CN1Cc1cccc(F)c1,1.22%,-56.8%,4.89%,3.99%,-0.0978%,-0.955%,12.7%,-14.7%,2.16%,2.56%,9.93%
O=C(Cn1ccc2ccc(Br)cc21)NCc1ccc(C(=O)O)cc1,-2.06%,-5.26%,4.18%,-0.116%,-7.69%,-3.55%,9.88%,-5.25%,-10.6%,-13%,-4.34%
CC(C)COCC(NC(=O)c1cc[nH]n1)c1ccco1 (stereo not given),-5.65%,24.3%,-9.5%,15.5%,1.79%,-13.6%,5.59%,19.5%,4.43%,18.5%,-12.3%
Cc1ccc(CN2CCc3ncc(CNS(C)(=O)=O)n3CC2)o1,-0.0355%,8.22%,-1.38%,6.78%,-5.56%,-1.6%,15.3%,16.8%,7.29%,16.1%,-0.506%
CCN(Cc1ccco1)C(=O)Nc1cc(C(F)(F)F)c[nH]c1=O,-7.27%,10.5%,0.625%,-6.37%,-2.71%,0.719%,2.79%,-6.49%,4.43%,13.6%,-9.51%
Cc1nccn1-c1nccnc1C1CCN(Cc2ccc(F)cc2)CC1,-2.09%,21.3%,4.62%,-5.84%,5.91%,-2.56%,15.2%,7.46%,4.25%,16.7%,-4.22%
Cc1nc(C)n(CC2CCCN(Cc3cccc(C#N)c3)C2)n1 (stereo not given),-3.63%,-18.9%,-7.23%,5.42%,-1.23%,-7.62%,5.59%,3.79%,6.4%,13.6%,-5.48%
Cc1csc2nc3n(c(=O)c12)CCN(C(=O)c1ccncc1)CC3,-6.48%,20.3%,7.17%,-3.24%,1.78%,-2.09%,9.83%,12.7%,2.15%,11.7%,-13.5%
